# Shown are actives, neighbours in structure and some others; about 9.3% of the full set was active somewhere.
# FLuc modulator: counter-screen for miR-21 project: firefly luciferase inhibitors or activators | P08659 | purified FLuc, Km substrates, luminescence inhibition | Potency, µM (highest dose often 57.5 µM), for the others: at the top dose activity change, negative = inhibition, usual class: inhibitors | 360,000 tested, 6.9% active | AID 588342;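 further: plate controls were vehicle for no effect and reference inhibitor for full effect; nearly all actives have a fitted effect of over 55% in size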
# Target sequence (P08659 whole entry, looked up): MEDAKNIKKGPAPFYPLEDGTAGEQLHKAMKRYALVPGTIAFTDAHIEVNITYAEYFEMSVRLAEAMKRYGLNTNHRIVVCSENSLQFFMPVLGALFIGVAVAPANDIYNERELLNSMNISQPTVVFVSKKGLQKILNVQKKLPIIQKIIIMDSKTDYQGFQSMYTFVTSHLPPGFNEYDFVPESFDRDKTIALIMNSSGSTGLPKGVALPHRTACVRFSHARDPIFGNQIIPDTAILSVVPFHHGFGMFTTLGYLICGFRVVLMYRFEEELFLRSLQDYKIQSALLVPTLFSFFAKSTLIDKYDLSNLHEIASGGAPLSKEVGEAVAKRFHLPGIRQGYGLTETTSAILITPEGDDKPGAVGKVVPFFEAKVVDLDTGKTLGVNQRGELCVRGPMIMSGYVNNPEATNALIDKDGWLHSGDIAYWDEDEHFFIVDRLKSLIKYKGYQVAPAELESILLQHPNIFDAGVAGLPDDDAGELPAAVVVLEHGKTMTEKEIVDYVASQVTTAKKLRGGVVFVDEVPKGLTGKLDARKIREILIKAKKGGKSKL
#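 Purified P. pyralis luciferase (10nM final) with 10uM D-luciferin and 10uM ATP (Km levels) in 50mM Tris acetate pH 7.5, 10mM Mg acetate, 0.01% Tween-20, 0.05% BSA; qHTS 6-point titration, ~60 µM downward; luminescence read.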
# ELG1 genotox: genotoxicity induction in ELG1-luciferase HEK293T cells. HEK293T ELG1-luciferase reporter, luminescence, 16 h. Potency, µM (doses to about 46 µM), for the others: at the top dose activity change, positive = activation, actives largely listed as activators. 330,000 tested, 1.3% active. AID 504466; further: % of control where 0% means no effect; nearly all actives have a fitted effect of over 60% in size
#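 Screening used a luciferase reporter fused to human ELG1 in HEK293T cells. Luminescence was read on a CCD plate imager after 16 hr exposure and 30 min ONE-Glo incubation.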
# SMN2 splice enh: enhancers of SMN2 splice variant expression | HEK293 SMN2-luciferase splicing reporter, luminescence, 30-36 h | Potency, µM (highest dose often 46.1 µM), without a hit: at the highest dose activity change, positive = activation, actives largely listed as activators | 210,000 tested, 2.8% active | AID 1458; further: % of control where 0% means no effect; nearly all actives have a fitted effect of over 55% in size
#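 qHTS luciferase splicing reporter: luminescence rises when SMN2 exon 7 is included in transfected HEK293 cells. Compound exposure lasted 30-36 h at 37C, with 4.5 mM final sodium butyrate as control, followed by a ONE-Glo read.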
# ELG1 DNA repair: inhibitors of ELG1-dependent DNA repair in HEK293T cells; HEK293T ELG1-luciferase reporter, luminescence, 16 h; DNA damage induced by 5-fluorouridine; Potency, µM (titrated, usually from 46.1 µM), inactives show at the top dose activity change, negative = inhibition, actives largely listed as inhibitors; 330,000 tested, 2.3% active; further: on the % scale 0 is the no-effect control and ±100 the full control effect; nearly all actives have a fitted effect of over 55% in size
#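 Quantitative HTS, concentration-response format. 2,000 cells/well co-treated with 5-fluorouridine and compound, 16 hr in 5% CO2 at 37 °C; ONE-Glo luminescence read after 30 min.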
# Rab9 prom act: activates the Rab9 promoter; Potency, µM (titrated, usually from 9.22 µM), for inactives: at the top dose activation, negative = inhibition, actives largely listed as activators; Huh7 Rab9 promoter-luciferase reporter, luminescence, 24 h; 320,000 tested, 2.8% active; further: % of control where 0% means no effect; nearly all actives have a fitted effect of over 60% in size
#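 Cell-based reporter: Huh7 stable for Rab9 promoter-driven luciferase, plated in reduced-serum medium with 10% FBS at 1500 cells/well, compound-treated 24 h at 37 °C, luminescence read after 10 min reagent.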
# NPC1 prom act: activators of NPC1 promoter; AID 485313; Potency, µM (doses to about 9.22 µM), for the others: at the highest dose activation, actives largely listed as activators; Huh7 NPC1 promoter luciferase reporter, 24 h; 320,000 tested, 2.4% active; further: % of control where 0% means no effect; nearly all actives have a fitted effect of over 60% in size
#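 Huh7 cells stably carrying NPC1 promoter–luciferase, plated in Opti-MEM with 10% FBS for 2 h, were exposed to compound in DMSO for 24 h at 37 °C; luciferase reagent was added for 10 min and luminescence read.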
# Active calls of the source: *; ? = inconclusive; · = no result shown; [ ] = remark or other dose. The call rests on the fitted dose curve; in most records, active means well fitted curve in the direction sought with a large enough effect; inconclusive means small, poorly fitted or top-dose-only effect, or another doubt; inactive means no such curve, though single readings can be large; an effect the other way counts as inactive or inconclusive. Potency means the concentration at half of the fitted maximal effect.
SMILES,FLuc modulator,ELG1 genotox,SMN2 splice enh,ELG1 DNA repair,Rab9 prom act,NPC1 prom act
CCc1ccc(-c2csc(NC(=O)Oc3ccccc3)n2)cc1,6.01µM*,?,·,?,?,?
CCOc1ccc(/C=N/NC(=O)Cc2cccs2)cc1,16.9µM*,?,·,?,?,?
Cc1ccc(C2(C)NC(=O)N(CC(=O)N(Cc3ccccc3)C(C)(C)C)C2=O)cc1 (stereo unspecified),0.5%,-4.8%,·,?,0.2%,-3.3%
CCc1ccc(C(=O)c2oc3nc(C)cc(C)c3c2N)cc1,15.1µM*,6.0%,-4.6%,13.9%,24.2%,2.6%
CCC(C)c1ccc(OCc2ccc(C(=O)O)o2)cc1 (stereo unspecified),3.01µM*,0.411µM*,·,?,?,?
Cc1ccc(-n2ncc3c(N4CCCC(C)C4)ncnc32)c(C)c1 (stereo unspecified),7.57µM*,?,·,?,2µM*,3.16µM*
Cc1c(CC(=O)NCC(=O)NCC(=O)O)c(=O)oc2c(C)c3oc4c(c3cc12)CCCC4,?,-0.3%,·,3.1%,6.9%,1.0%
c1ccc(C2=Nn3c(nnc3-c3n[nH]c4c3CCC4)SC2)cc1,-1.2%,23.1µM*,?,?,3.1%,-7.2%
Cn1nc(C(=O)Nc2ccc(S(=O)(=O)N3CCCCC3)cc2)ccc1=O,-1.4%,-0.7%,-17.5%,16.4µM*,2.6%,-1.1%
Cc1cc(N2CCN(C)CC2)nc2ccc(NC(=O)c3ccc(C(C)(C)C)cc3)cc12,?,·,-96.7%,·,·,·
Fc1ccc(-n2ncc3c(N4CCN(Cc5ccccc5)CC4)ncnc32)cc1,-13.9%,·,·,·,·,·
CN(CC(=O)Nc1ccccc1Br)C(=O)c1n[nH]c2ccccc12,-1.4%,-6.5%,·,-15.1%,4.4%,1.4%
COc1ccc(CNC(=O)c2cccs2)cc1,4.3%,0.6%,-3.1%,13.2%,1.1%,3.1%
C/C(=N\NC(=O)c1cc(-c2ccc(C)s2)nc2ccccc12)c1cccnc1,0.953µM*,13.1%,·,11.0%,?,?
NC(=O)c1ccsc1NC(=O)c1ccc(S(=O)(=O)N2CCCc3ccccc32)cc1,-6.5%,-5.9%,-49.4%,20.6µM*,-10.8%,-4.1%
Cn1cc(C(=O)Nc2ccccn2)c(=O)c2ccccc21,15.1µM*,?,·,?,?,?
CCC(c1nnc(SCc2nc3ccccc3s2)n1Cc1ccccc1)N(C)C (stereo unspecified),16.9µM*,?,-13.6%,?,13.2%,0.4%
O=C(Nn1cnc2ccccc2c1=O)c1cccc(Cl)c1,?,0.0%,13.2%,?,-1.4%,-4.3%
COc1cccc(C2C(C(N)=O)=C(C)Nc3nc(-c4ccccc4Cl)nn32)c1 (stereo unspecified),0.8%,18.4µM*,?,?,-0.9%,-4.4%
CC(C)C(=O)N(Cc1ccc(F)cc1)Cc1nc2ccccc2c(=O)[nH]1,-1.5%,-4.4%,·,-1.9%,-11.2%,-6.3%
CCOc1ccc(-n2ccc(=O)c(C(=O)O)n2)cc1,0.2%,0.6%,·,7.9%,-0.8%,1.1%
COc1ccc(CNC(=O)c2ccc(-c3nc(CSc4ccc(C)cc4)c(C)o3)cc2)cc1OC,3.8%,·,·,·,·,·
Cc1cc(C(=O)CS(=O)(=O)c2ccccc2)cc(C)c1O,?,?,·,0.0%,26.1%,28.0%
CCOc1ccc(NC(=O)c2csc3c2CCCC3)cc1,2.69µM*,?,11.2µM*,?,3.55µM*,2.24µM*
CS(=O)(=O)N(CC(=O)Nc1ccccc1C(=O)NCc1ccco1)c1ccccc1F,-1.0%,-0.5%,2.1%,7.7%,-2.6%,-1.6%
SMILES,FLuc modulator,ELG1 genotox,SMN2 splice enh,ELG1 DNA repair,Rab9 prom act,NPC1 prom act
NC(=S)n1[nH]c(-c2ccc([N+](=O)[O-])cc2)c(N=Nc2ccccc2[N+](=O)[O-])c1=O,-11.6%,0.7%,-13.9%,?,-2.8%,0.6%
COc1ccc(-c2csc3ncnc(NCCN4CCOCC4)c23)cc1,0.5%,-19.6%,-0.9%,13µM*,2.6%,-0.2%
O=C(NCCc1ccccc1)c1ccc2c(c1)OCCO2,0.135µM*,?,·,?,0.0032µM*,0.0158µM*
CCOC(=O)CCS(=O)(=O)c1nc(-c2ccccc2)cc(C(F)(F)F)n1,-1.8%,-13.3%,?,?,-23.2%,-14.3%
Cc1cccc(C)c1N(CC(=O)NCc1ccco1)C(=O)CNS(=O)(=O)c1ccc(F)cc1,-1.0%,-0.6%,·,?,3.8%,-5.1%
NNc1nc2cc3c(cc2s1)OCCO3,6.75µM*,?,·,?,1.58µM*,1.58µM*
CCOc1ccc(NC(=S)NC(=O)c2cccnc2)c([N+](=O)[O-])c1,-7.2%,-7.8%,·,15.9%,1.6%,7.3%
Clc1ccc(-c2nc3nc4ccccc4nc3n2Cc2ccco2)cc1,?,23.1µM*,17.8µM*,?,3.8%,0.4%
Cc1cc(C)n(CCN(C)Cc2nc(Cc3ccccc3F)no2)n1,4.78µM*,?,·,?,?,?
Cc1ccc(S(=O)(=O)c2nc(S(=O)(=O)c3ccc(C)cc3)c(NCCCOC(C)C)s2)cc1,-6.2%,·,2.2%,·,·,·
COc1ccc(N2C(=O)c3ccccc3NC23CCC(C)CC3)cc1 (stereo unspecified),?,?,10µM*,?,2.24µM*,2.51µM*
COc1ccc(-c2cc(C(=O)OCC(=O)c3c(N)n(C)c(=O)n(C)c3=O)c3ccccc3n2)cc1,7.57µM*,2.4%,-5.2%,9.3%,13.6%,-0.9%
